# Assay results taken from PubChem BioAssay (EPA / NIEHS).
# Values joined by “and” are separate entries in the source; they are usually repeats but may differ in a detail not shown here. Identical values can stand only once. Some compounds were tested as several samples or in several runs, with calls that do not always agree. Active and inactive are the calls of the source. The calls were made as follows: active = hit-call score of the fitted dose curve at least 0.9, where 1 is the maximum; inactive = score below 0.9.
# Legend:
# [1] = BSK_hDFCGF_SRB: Viability Assessment in the BioMAP Diversity Plus: hDFCGF Assay (AID 2283061); settings: primary human foreskin fibroblasts;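 also: cells exposed to compound for 24 h before the read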
# How it was run: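 SRB-based viability read on primary human skin fibroblasts at 24 h: TCA fixation, 0.1% dye, 560 nm. Gain or loss of signal is fitted against the DMSO negative control.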
# [2] = read-out: TIMP metallopeptidase inhibitor 1 (TIMP1), TIMP1 (gene 7076); experiment: BSK_hDFCGF_TIMP1: BioMAP Diversity Plus: hDFCGF Assay for TIMP metallopeptidase inhibitor 1 (TIMP1) Biomarker Activity (AID 2283062); settings: primary human foreskin fibroblasts; actives raise or lower the signal
# How it was run: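 Bidirectional curve fitting against DMSO baseline yielded this endpoint, based on ELISA detection of TIMP-1 in primary human foreskin fibroblasts exposed to compound for 24 h.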
# [3] = read-out: Matrix Metallopeptidase 1 (MMP1), MMP1 (gene 4312); experiment: BSK_hDFCGF_MMP1: BioMAP Diversity Plus: hDFCGF Assay for Matrix Metallopeptidase 1 (MMP1) Biomarker Activity (AID 2283064); settings: primary human foreskin fibroblasts; actives raise or lower the signal
# How it was run: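 Primary human foreskin fibroblasts in the hDFCGF system were dosed with test chemical, and MMP1 was measured by ELISA 24 h later. Values come from bidirectional curve fitting against the DMSO baseline.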
# [4] = read-out: Vascular cell adhesion molecule 1 (VCAM1), VCAM1 (gene 7412); experiment: BSK_hDFCGF_VCAM1: BioMAP Diversity Plus: hDFCGF Assay for Vascular cell adhesion molecule 1 (VCAM1) Biomarker Activity (AID 2283065); settings: primary human foreskin fibroblasts; actives raise or lower the signal;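 as to AC50: VCAM-1 protein level quantified by ELISA after 24 h chemical exposure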
# How it was run: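 Measured after 24 h chemical treatment of primary human skin fibroblasts, VCAM-1 was detected by ELISA and concentration-response analysed in both directions versus DMSO vehicle.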
# [5] = read-out: Plasminogen activator inhibitor-1 (PAI1), SERPINE1 (gene 5054); experiment: BSK_hDFCGF_PAI1: BioMAP Diversity Plus: hDFCGF Assay for Plasminogen activator inhibitor-1 (PAI1) Biomarker Activity (AID 2283066); settings: primary human foreskin fibroblasts; actives raise or lower the signal
# How it was run: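 Primary dermal fibroblasts (human foreskin), hDFCGF system; compound 24 h; PAI-1 by ELISA; bidirectional fit vs DMSO control.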
# [6] = read-out: Intercellular Adhesion Molecule 1 (ICAM1), ICAM1 (gene 3383); experiment: BSK_KF3CT_ICAM1: BioMAP Diversity Plus: KF3CT Assay for Intercellular Adhesion Molecule 1 (ICAM1) Biomarker Activity (AID 2283067); settings: primary human keratinocytes with fibroblasts; actives raise or lower the signal
# How it was run: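 Bidirectional curve fitting against a DMSO baseline was applied to ICAM-1 ELISA signal from primary human skin co-cultures harvested 24 h after treatment, with SRB staining of parallel wells for overt cytotoxicity.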
# [7] = read-out: Interferon-gamma inducible Protein 10 (IP10), CXCL10 (gene 3627); experiment: BSK_KF3CT_IP10: BioMAP Diversity Plus: KF3CT Assay for Interferon-gamma inducible Protein 10 (IP10) Biomarker Activity (AID 2283068); settings: primary human keratinocytes with fibroblasts; actives raise or lower the signal
# How it was run: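 Signal is secreted/surface IP-10 by ELISA in a human primary skin co-culture of keratinocytes and foreskin fibroblasts, taken 24 h post-dosing; DMSO served as negative control.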
# [8] = BSK_KF3CT_SRB: Viability Assessment in the BioMAP Diversity Plus: KF3CT Assay (AID 2283069); settings: primary human keratinocytes with fibroblasts;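 also: total protein by sulforhodamine B staining as a cytotoxicity measure; read 24 h after compound addition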
# How it was run: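 Human primary keratinocyte plus foreskin fibroblast co-culture exposed to chemicals for 24 h. Total protein measured by 0.1% sulforhodamine B staining after 10% TCA fixation, read at 560 nm; bidirectional fitting versus DMSO baseline.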
# [9] = read-out: Interleukin-1 alpha (IL1a), IL1A (gene 3552); experiment: BSK_KF3CT_IL1a: BioMAP Diversity Plus: KF3CT Assay for Interleukin-1 alpha (IL1a) Biomarker Activity (AID 2283070); settings: primary human keratinocytes with fibroblasts; actives raise or lower the signal
# How it was run: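 Human keratinocyte plus foreskin fibroblast primary co-culture, sampled 24 h after chemical dosing. IL-1a measured by ELISA; responses fitted bidirectionally against DMSO baseline (negative control), so gain or loss of signal both count.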
# [10] = read-out: Monokine induced gamma interferon (MIG), CXCL9 (gene 4283); experiment: BSK_hDFCGF_MIG: BioMAP Diversity Plus: hDFCGF Assay for Monokine induced gamma interferon (MIG) Biomarker Activity (AID 2283063); settings: primary human foreskin fibroblasts; actives raise or lower the signal
# How it was run: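 Endpoint derived by bidirectional fitting relative to DMSO; MIG quantified via ELISA in primary human foreskin fibroblasts harvested 24 h after dosing.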
structure (smiles),measurement,setting,value
CCCCCCCCCC(=O)OCC,outcome,[1],inactive
same,outcome,[2],inactive
same,outcome,[3],inactive
same,AC50,[4],31.9 µM (active)
same,AC50,[5],31.4 µM (active)
same,outcome,[6],inactive
same,outcome,[7],inactive
same,outcome,[8],inactive
same,outcome,[9],inactive
c1ccc(Sc2ccccc2)cc1,AC50,[1],39 µM (active)
same,AC50,[2],25.5 µM (active)
same,AC50,[3],30.2 µM (active)
same,AC50,[4],33.2 µM (active)
same,AC50,[5],20 µM (active)
same,outcome,[6],inactive
same,outcome,[7],inactive
same,AC50,[8],35.5 µM (active)
same,AC50,[9],30.8 µM (active)
CC(=O)OCC=C(C)CCC=C(C)CCC=C(C)C,outcome,[1],inactive
same,AC50,[2],26.3 µM (active)
same,outcome,[3],inactive
same,outcome,[4],inactive
same,AC50,[5],25.8 µM (active)
same,outcome,[6],inactive
same,outcome,[7],inactive
same,outcome,[8],inactive
same,outcome,[9],inactive
CCC(=O)OCC=Cc1ccccc1,outcome,[1],inactive
same,outcome,[2],inactive
same,outcome,[3],inactive
same,outcome,[4],inactive
same,outcome,[5],inactive
same,outcome,[6],inactive
same,outcome,[7],inactive
same,outcome,[8],inactive
same,outcome,[9],inactive
CC1(C)[C@H](C=C(Cl)Cl)[C@H]1C(=O)OCc1cccc(Oc2ccccc2)c1,outcome,[1],inactive
same,outcome,[2],inactive
same,outcome,[3],inactive
same,outcome,[4],inactive
same,outcome,[5],inactive
same,outcome,[6],inactive
same,outcome,[7],inactive
same,outcome,[8],inactive
same,outcome,[9],inactive
O=C(c1ccc(OCCN2CCCCC2)cc1)c1c(-c2ccc(O)cc2)sc2cc(O)ccc12,AC50,[1],24.4 µM (active)
same,AC50,[2],35.8 µM (active)
same,AC50,[10],32.1 µM (active)
same,AC50,[3],31.7 µM (active)
same,AC50,[4],31.4 µM (active)
same,AC50,[5],15.6 µM (active)
same,AC50,[6],38 µM (active)
same,AC50,[7],21 µM (active)
same,AC50,[8],29.2 µM (active)
same,AC50,[9],21.8 µM (active)
CC(=O)OC(C)(C)C1CC=C(C)CC1 (stereo not drawn),AC50,[1],36.7 µM (active)
same,outcome,[2],inactive
same,outcome,[3],inactive
same,outcome,[4],inactive
same,AC50,[5],23.6 µM (active)
same,outcome,[6],inactive
same,outcome,[7],inactive
same,outcome,[8],inactive
same,outcome,[9],inactive
CCOC(=O)CCCCCCCCC(=O)OCC,outcome,[1],inactive
same,outcome,[2],inactive
same,outcome,[3],inactive
same,outcome,[4],inactive
same,outcome,[5],inactive
same,outcome,[6],inactive
same,outcome,[7],inactive
same,outcome,[8],inactive
same,outcome,[9],inactive
c1ccc(OCCOc2ccccc2)cc1,AC50,[1],0.15 µM (active)
same,outcome,[1],inactive
same,outcome,[2],inactive
same,outcome,[3],inactive
same,outcome,[4],inactive
same,outcome,[5],inactive
same,outcome,[6],inactive
same,outcome,[7],inactive
same,outcome,[8],inactive
same,AC50,[9],2.45 µM (active)
same,outcome,[9],inactive
C=C(C)C(N)=O,outcome,[1],inactive
same,outcome,[2],inactive
same,outcome,[3],inactive
same,outcome,[4],inactive
same,outcome,[5],inactive
same,outcome,[6],inactive
same,outcome,[7],inactive
same,outcome,[8],inactive
same,outcome,[9],inactive
NC(=O)c1c(Cl)cccc1Cl,outcome,[1],inactive
same,outcome,[2],inactive
same,outcome,[10],inactive
same,outcome,[3],inactive
same,outcome,[4],inactive
same,outcome,[5],inactive
same,outcome,[6],inactive
same,outcome,[7],inactive
same,outcome,[8],inactive
same,outcome,[9],inactive
CCOC(=O)C=Cc1ccccc1,outcome,[1],inactive
same,outcome,[2],inactive
same,outcome,[3],inactive
same,outcome,[4],inactive
same,outcome,[5],inactive
same,outcome,[6],inactive
same,outcome,[7],inactive
same,outcome,[8],inactive
same,outcome,[9],inactive
C=C1CC/C=C(\C)CC[C@@H]2[C@@H]1CC2(C)C,AC50,[1],27.7 µM (active)
same,AC50,[2],27.5 µM (active)
same,AC50,[3],29.7 µM (active)
same,AC50,[4],28 µM (active)
same,AC50,[5],31.2 µM (active)
same,AC50,[6],30.3 µM (active)
same,AC50,[7],25.2 µM (active)
same,AC50,[8],28.1 µM (active)
same,AC50,[9],29.6 µM (active)
OCC(F)(OC(F)(F)C(F)(OC(F)(F)C(F)(F)C(F)(F)F)C(F)(F)F)C(F)(F)F (stereo not drawn),AC50,[1],6.02 µM (active) and 5.36 µM (active)
same,AC50,[2],3.33 µM (active)
same,AC50,[3],4.57 µM (active) and 4.92 µM (active)
same,AC50,[4],2.25 µM (active) and 2.1 µM (active)
same,AC50,[5],6.18 µM (active)
same,outcome,[5],inactive
same,AC50,[6],4.83 µM (active) and 3.33 µM (active)
same,AC50,[7],5.01 µM (active) and 4.55 µM (active)
same,AC50,[8],5.66 µM (active) and 4.19 µM (active)
same,outcome,[9],inactive
CCCCN(CCO)CCO,outcome,[1],inactive
same,outcome,[2],inactive
same,outcome,[3],inactive
same,outcome,[4],inactive
same,outcome,[5],inactive
same,outcome,[6],inactive
same,outcome,[7],inactive
same,outcome,[8],inactive
same,outcome,[9],inactive
O=C(O)C(F)(F)OC(F)(F)C(F)(F)OC(F)(F)C(F)(F)C(F)(F)C(F)(F)F,AC50,[1],10.4 µM (active)
same,outcome,[1],inactive
same,outcome,[2],inactive
same,outcome,[3],inactive
same,AC50,[4],5.95 µM (active) and 13.8 µM (active)
same,outcome,[5],inactive
same,outcome,[6],inactive
same,AC50,[7],32.2 µM (active) and 30 µM (active)
same,outcome,[8],inactive
same,outcome,[9],inactive
COc1ccccc1NC(=O)CC(C)=O,outcome,[1],inactive
same,outcome,[2],inactive
same,outcome,[3],inactive
same,outcome,[4],inactive
same,outcome,[5],inactive
same,outcome,[6],inactive
same,outcome,[7],inactive
same,outcome,[8],inactive
same,outcome,[9],inactive
CC/C(=C(\c1ccccc1)c1ccc(OCCN(C)C)cc1)c1ccccc1,AC50,[1],6.75 µM (active) and 6.55 µM (active)
same,AC50,[2],8.65 µM (active) and 11.5 µM (active)
same,AC50,[10],9.37 µM (active) and 11 µM (active)
same,AC50,[3],10.1 µM (active) and 11.1 µM (active)
same,AC50,[4],9.88 µM (active) and 9.9 µM (active)
same,AC50,[5],7.69 µM (active) and 7.18 µM (active)
same,AC50,[6],9.03 µM (active) and 8.65 µM (active)
same,AC50,[7],10.1 µM (active) and 7.37 µM (active)
same,AC50,[8],6.49 µM (active) and 9.44 µM (active)
same,AC50,[9],8.27 µM (active) and 11.2 µM (active)
O=C1OC2(c3ccc(O)cc3Oc3cc(O)ccc32)c2ccccc21,outcome,[1],inactive
same,outcome,[2],inactive
same,outcome,[3],inactive
same,outcome,[4],inactive
same,outcome,[5],inactive
same,outcome,[6],inactive
same,outcome,[7],inactive
same,outcome,[8],inactive
same,outcome,[9],inactive
C=C(F)C(=O)OC(C(F)(F)F)C(F)(F)F,AC50,[1],38.2 µM (active)
same,outcome,[1],inactive
same,outcome,[2],inactive
same,outcome,[3],inactive
same,outcome,[4],inactive
same,outcome,[5],inactive
same,outcome,[6],inactive
same,outcome,[7],inactive
same,outcome,[8],inactive
same,outcome,[9],inactive
CCCCOCCOCCO,outcome,[1],inactive
same,outcome,[2],inactive
same,outcome,[10],inactive
same,outcome,[3],inactive
same,outcome,[4],inactive
same,outcome,[5],inactive
same,outcome,[6],inactive
same,outcome,[7],inactive
same,outcome,[8],inactive
same,outcome,[9],inactive
